In PubChem BioAssay AID1159580 (chemical genetic matrix, 2015):
Among all 5,500 compounds or so, about 2,000 (36%) were called active. Inconclusive results (about 18%) are left out. No stated cut-off is given here; in the data, active means normalized growth mostly below about 0.91 (no sharp cut-off); inconclusive means no clear call, values can overlap the other calls; inactive means mostly above about 0.92. This is one part of the list.

Assay: chemical genetic growth profiling, strain panel (AID 1159580);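 further: tested at 20 µM; growth read once vehicle control cultures reached saturation at 30 °C; 1 = growth at the plate median or of vehicle wells; lower values mean less growth of the strain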
Settings: growth OD

Measured: normalized growth

CCN1CCN(C(=O)NC(C(=O)N[C@@H]2C(=O)N3[C@@H]2SC(C)(C)[C@@H]3C(=O)O)c2ccccc2)C(=O)C1=O (some centres not stated)
inactive: S. cerevisiae deletion strains, locus YJR075W, strain HOC1, active compounds read low 1.01 | S. cerevisiae deletion strains, locus YKL009W, strain mrt4, active compounds read low 1.02 | S. cerevisiae deletion strains, locus YKL068W, active compounds read low 1 | S. cerevisiae deletion strains, locus YKL085W, strain MDH1 (second series), active compounds read low 0.998 | S. cerevisiae deletion strains, locus YKL085W, strain MDH1, active compounds read low 0.998 | S. cerevisiae deletion strains, locus YKL160W, strain elf1, active compounds read low 0.985 | S. cerevisiae deletion strains, locus YKL190W, strain CNB1, active compounds read low 1.01 | S. cerevisiae deletion strains, locus YKR001C, strain vps1, active compounds read low 1.01 | S. cerevisiae deletion strains, locus YKR026C, strain gcn3, active compounds read low 0.996 | S. cerevisiae deletion strains, locus YKR091W, strain srl3, active compounds read low 1 | S. cerevisiae deletion strains, locus YLL001W, strain dnm1, active compounds read low 0.979 | S. cerevisiae deletion strains, locus YLL026W, active compounds read low 1.01 | S. cerevisiae deletion strains, locus YLL041C, strain sdh2, active compounds read low 0.997 | S. cerevisiae deletion strains, locus YLR027C, strain aat2, active compounds read low 0.998 | S. cerevisiae deletion strains, locus YLR039C, strain RIC1, active compounds read low 0.991 | S. cerevisiae deletion strains, locus YLR058C, strain SHM2, active compounds read low 1.02 | S. cerevisiae deletion strains, locus YLR102C, strain apc9, active compounds read low 1 | S. cerevisiae deletion strains, locus YLR113W, strain HOG1, active compounds read low 0.987 | S. cerevisiae deletion strains, locus YLR221C, strain rsa3, active compounds read low 1 | S. cerevisiae deletion strains, locus YLR258W, strain gsy2, active compounds read low 1 | S. cerevisiae deletion strains, locus YLR262C, strain YPT6 (second series), active compounds read low 0.983 | S. cerevisiae deletion strains, locus YLR262C, strain YPT6, active compounds read low 0.993 | S. cerevisiae deletion strains, locus YLR268W, strain sec22, active compounds read low 1.02 | S. cerevisiae deletion strains, locus YLR320W, strain mms22, active compounds read low 0.978 | S. cerevisiae deletion strains, locus YLR330W, strain CHS5, active compounds read low 1.01 | S. cerevisiae deletion strains, locus YLR342W, strain FKS1 (second series), active compounds read low 1.03 | S. cerevisiae deletion strains, locus YLR342W, strain FKS1, active compounds read low 0.991 | S. cerevisiae deletion strains, locus YLR357W, strain rsc2, active compounds read low 0.957 | S. cerevisiae deletion strains, locus YLR370C, strain arc18, active compounds read low 1.01 | S. cerevisiae deletion strains, locus YLR371W, strain rom2, active compounds read low 1.01 | S. cerevisiae deletion strains, locus YLR384C, strain iki3, active compounds read low 0.992 | S. cerevisiae deletion strains, locus YLR418C, strain cdc73, active compounds read low 1 | S. cerevisiae deletion strains, locus YML016C, strain PPZ1, active compounds read low 1.01 | S. cerevisiae deletion strains, locus YML032C, strain rad52, active compounds read low 1.01 | S. cerevisiae deletion strains, locus YML120C, strain ndi1, active compounds read low 1.01 | S. cerevisiae deletion strains, locus YML124C, strain tub3, active compounds read low 1.01 | S. cerevisiae deletion strains, locus YMR058W, strain fet3, active compounds read low 1 | S. cerevisiae deletion strains, locus YMR078C, strain ctf18, active compounds read low 1 | S. cerevisiae deletion strains, locus YMR125W, strain sto1, active compounds read low 0.988 | S. cerevisiae deletion strains, locus YMR129W, active compounds read low 1 | S. cerevisiae deletion strains, locus YMR205C, strain PFK2, active compounds read low 1.01 | S. cerevisiae deletion strains, locus YMR223W, strain ubp8, active compounds read low 1.01 | S. cerevisiae deletion strains, locus YMR231W, strain pep5, active compounds read low 0.989 | S. cerevisiae deletion strains, locus YMR263W, strain SAP30, active compounds read low 1.01 | S. cerevisiae deletion strains, locus YMR307W, strain GAS1, active compounds read low 0.931 | S. cerevisiae deletion strains, locus YNL067W, strain RPL9B, active compounds read low 1.01 | S. cerevisiae deletion strains, locus YNL071W, strain lat1, active compounds read low 0.999 | S. cerevisiae deletion strains, locus YNL128W, strain TEP1, active compounds read low 1.01 | S. cerevisiae deletion strains, locus YNL153C, strain GIM3, active compounds read low 1.01 | S. cerevisiae deletion strains, locus YNL183C, strain NPR1, active compounds read low 0.967 | S. cerevisiae deletion strains, locus YNL209W, strain ssb2, active compounds read low 1 | S. cerevisiae deletion strains, locus YNL233W, strain BNI4, active compounds read low 0.995 | S. cerevisiae deletion strains, locus YNL248C, strain rpa49, active compounds read low 0.996 | S. cerevisiae deletion strains, locus YNL250W, strain rad50, active compounds read low 1.01 | S. cerevisiae deletion strains, locus YNL271C, strain bni1, active compounds read low 1.01 | S. cerevisiae deletion strains, locus YNL298W, strain CLA4, active compounds read low 1.01 | S. cerevisiae deletion strains, locus YNL307C, strain MCK1, active compounds read low 1.01 | S. cerevisiae deletion strains, locus YNL322C, strain KRE1 (second series), active compounds read low 1 | S. cerevisiae deletion strains, locus YNL322C, strain KRE1, active compounds read low 1 | S. cerevisiae deletion strains, locus YNR049C, strain mso1, active compounds read low 0.993 | S. cerevisiae deletion strains, locus YNR052C, strain pop2, active compounds read low 1.01 | S. cerevisiae deletion strains, locus YOL006C, strain TOP1, active compounds read low 1.02 | S. cerevisiae deletion strains, locus YOL012C, strain htz1 1.52 | S. cerevisiae deletion strains, locus YOL147C, strain pex11, active compounds read low 1 | S. cerevisiae deletion strains, locus YOR001W, strain rrp6, active compounds read low 0.987 | S. cerevisiae deletion strains, locus YOR061W, strain CKA2, active compounds read low 1.01 | S. cerevisiae deletion strains, locus YOR069W, strain VPS5, active compounds read low 1.01 | S. cerevisiae deletion strains, locus YOR070C, strain gyp1, active compounds read low 1 | S. cerevisiae deletion strains, locus YOR080W, strain dia2, active compounds read low 0.997 | S. cerevisiae deletion strains, locus YOR083W, strain WHI5, active compounds read low 0.976 | S. cerevisiae deletion strains, locus YOR106W, strain vam3, active compounds read low 0.984 | S. cerevisiae deletion strains, locus YOR136W, strain idh2, active compounds read low 1.01 | S. cerevisiae deletion strains, locus YOR144C, strain elg1, active compounds read low 1.01 | S. cerevisiae deletion strains, locus YOR184W, strain ser1, active compounds read low 1.02 | S. cerevisiae deletion strains, locus YOR231W, strain MKK1, active compounds read low 0.985 | S. cerevisiae deletion strains, locus YOR265W, strain rbl2, active compounds read low 1 | S. cerevisiae deletion strains, locus YOR270C, strain vph1, active compounds read low 1.01 | S. cerevisiae deletion strains, locus YOR290C, strain snf2, active compounds read low 1.01 | S. cerevisiae deletion strains, locus YOR316C, strain cot1, active compounds read low 1.01 | S. cerevisiae deletion strains, locus YPL051W, strain arl3, active compounds read low 0.983 | S. cerevisiae deletion strains, locus YPL055C, strain LGE1, active compounds read low 1.01 | S. cerevisiae deletion strains, locus YPL078C, strain atp4, active compounds read low 0.976 | S. cerevisiae deletion strains, locus YPL106C, strain sse1, active compounds read low 1.02 | S. cerevisiae deletion strains, locus YPL240C, strain hsp82, active compounds read low 0.988 | S. cerevisiae deletion strains, locus YPL241C, strain CIN2, active compounds read low 1 | S. cerevisiae deletion strains, locus YPL256C, strain CLN2, active compounds read low 0.962 | S. cerevisiae deletion strains, locus YPR119W, strain clb2, active compounds read low 1.02 | S. cerevisiae deletion strains, locus YPR141C, strain kar3, active compounds read low 1.02 | S. cerevisiae deletion strains, locus YPR163C, strain tif3, active compounds read low 1.02 | S. cerevisiae deletion strains, locus YPR167C, strain met16, active compounds read low 1.02 | S. cerevisiae deletion strains, strain wtn01, active compounds read low 1.04 | S. cerevisiae strains, strain wild type, active compounds read low 1.01
